# Measurements from PubChem BioAssay (Tox21).
# Values joined by “and” are separate entries in the source; they are usually repeats but may differ in a detail not shown here. Equal entries are not always repeated. Results filed as inconclusive are left out. Entries that show only a call come without a potency. Active and inactive are the calls of the source. Unless noted, the call rests on the fitted dose curve; in most records, active means well fitted curve in the direction sought with a large enough effect in the repeat runs; inconclusive means weak or mixed curves; inactive means flat fitted curve, though single readings scatter.
# Columns and labels:
# [1] = qHTS assay to test for compound auto fluorescence at 535 nm (green) in HEK293 cells (AID 720680)
# [2] = qHTS assay to test for compound auto fluorescence at 460 nm (blue) in HEK293 cell free culture (AID 720681)
# Procedure, shortened: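 Compounds were added to cell-free DMEM with 10% FBS and fluorescence read directly. The blue channel used 405 nm excitation and 460 nm emission, with triamterene as the reference fluorophore.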
# [3] = qHTS assay to test for compound auto fluorescence at 535 nm (green) in HEK293 cell free culture (AID 720682)
# Procedure, shortened: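 Intrinsic compound fluorescence is measured in culture medium containing 10% FBS, with excitation at 485 nm and detection at 535 nm, referenced to fluorescein.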
# [4] = qHTS assay to test for compound auto fluorescence at 590 nm (red) in HEK293 cell free culture (AID 720683)
# Procedure, shortened: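 Cell-free wells of DMEM with 10% FBS received compound, and intrinsic fluorescence was read at excitation/emission 540/590 nm. Values expressed as equivalence to Rose Bengal sodium.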
# [5] = qHTS assay to test for compound auto fluorescence at 590 nm (red) in HepG2 cell free culture (AID 720684)
# Procedure, shortened: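 Compounds are added to culture medium (MEM, 10% FBS) lacking cells, then fluorescence is read at excitation 540 nm, emission 590 nm, with Rose Bengal sodium as the equivalency standard.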
# [6] = qHTS assay to test for compound auto fluorescence at 460 nm (blue) in HepG2 cell free culture (AID 720685)
# Procedure, shortened: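 Compound (23 nL) or DMSO pinned into cell-free MEM with 10% FBS; blue fluorescence read at 405/460 nm excitation/emission, expressed as auto-fluorescence equivalency to triamterene.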
# [7] = qHTS assay to test for compound auto fluorescence at 535 nm (green) in HepG2 cell free culture (AID 720686)
# [8] = qHTS assay to test for compound auto fluorescence at 460 nm (blue) in HepG2 cells (AID 720687)
# Procedure, shortened: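 HepG2 cells in MEM with 10% FBS, attached overnight at 37 C, were exposed to compound or DMSO for 1 hr at 37 C, 5% CO2. Blue fluorescence was read at 405/460 nm, with triamterene as reference fluorophore.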
# [9] = target: Glucocorticoid receptor (Homo sapiens) (UniProt P04150); assay: qHTS assay to identify small molecule agonists of the glucocorticoid receptor (GR) signaling pathway (AID 720691; active means well fitted activation curve with a large enough effect in the signal ratio in the repeat runs, not every such curve was filed as active; the % refers to the signal ratio; further: potency means the concentration at half of the fitted maximal effect)
# Glucocorticoid receptor (Homo sapiens), sequence (P04150 whole entry, looked up): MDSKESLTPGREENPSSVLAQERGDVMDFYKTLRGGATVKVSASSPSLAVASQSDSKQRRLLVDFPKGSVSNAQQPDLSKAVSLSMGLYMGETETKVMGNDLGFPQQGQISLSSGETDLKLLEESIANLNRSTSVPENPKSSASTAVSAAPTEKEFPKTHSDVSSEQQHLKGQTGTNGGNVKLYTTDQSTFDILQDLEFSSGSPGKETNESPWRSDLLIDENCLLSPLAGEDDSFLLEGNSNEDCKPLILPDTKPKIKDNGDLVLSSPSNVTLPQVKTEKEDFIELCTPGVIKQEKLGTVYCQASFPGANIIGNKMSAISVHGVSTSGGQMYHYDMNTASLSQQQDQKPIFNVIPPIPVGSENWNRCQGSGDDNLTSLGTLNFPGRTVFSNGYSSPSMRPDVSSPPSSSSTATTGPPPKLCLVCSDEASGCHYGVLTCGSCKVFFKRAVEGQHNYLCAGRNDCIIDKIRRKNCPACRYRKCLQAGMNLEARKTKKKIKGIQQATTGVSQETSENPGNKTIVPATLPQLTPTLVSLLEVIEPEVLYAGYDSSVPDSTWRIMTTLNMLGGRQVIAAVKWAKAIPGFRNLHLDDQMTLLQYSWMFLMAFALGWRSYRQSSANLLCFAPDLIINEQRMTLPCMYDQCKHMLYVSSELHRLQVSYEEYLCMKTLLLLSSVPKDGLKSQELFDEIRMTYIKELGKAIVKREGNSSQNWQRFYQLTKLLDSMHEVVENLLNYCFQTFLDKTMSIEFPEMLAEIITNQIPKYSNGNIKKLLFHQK
# Procedure, shortened: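 GR-bla HeLa cells carrying a GRE-driven beta-lactamase reporter, exposed to compounds for 18 h at 37 C. Reporter activation read as fluorescence after 2 h with LiveBLAzer B/G FRET substrate at room temperature.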
# [10] = target: Glucocorticoid receptor (Homo sapiens) (UniProt P04150); assay: qHTS assay to identify small molecule antagonists of the glucocorticoid receptor (GR) signaling pathway (AID 720692; active means well fitted inhibition curve with a large enough effect in the signal ratio in the repeat runs, not every such curve was filed as active; the % refers to the signal ratio; further: potency means the concentration at half of the fitted maximal effect)
# Procedure, shortened: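 GR-bla HeLa cells carrying a GRE-driven beta-lactamase reporter received compound after 4 h plating, then dexamethasone (5 nM final). After 18 h at 37C, the FRET substrate was loaded for 2 h at room temperature and fluorescence read.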
Compound,outcome [1],outcome [2],outcome [3],outcome [4],outcome [5],outcome [6],outcome [7],outcome [8],Potency [9],Potency [10]
C=CC(=O)OCCO,inactive,inactive,inactive,inactive,inactive,inactive,inactive,inactive,inactive,–
Nn1cnnc1,inactive,inactive,inactive,inactive,inactive,inactive,inactive,inactive,inactive,inactive
ClC1C(Cl)C(Cl)C(Cl)C(Cl)C1Cl (stereo not drawn),inactive,inactive,inactive,inactive,inactive,inactive,inactive,inactive,–,–
c1ccc(-c2cccc(-c3ccccc3)c2)cc1,inactive,inactive,inactive,inactive,inactive,inactive,inactive,–,–,–
CC1(C)C(C=C(Cl)Cl)C1C(=O)OC(C#N)c1cccc(Oc2ccccc2)c1 (stereo not drawn),inactive,inactive,inactive,inactive,inactive,inactive,inactive,inactive,inactive,–
NCc1cccnc1,inactive,inactive,inactive,inactive,inactive,inactive,inactive,inactive,–,–
Oc1ccc(-c2ccccc2)cc1,inactive,inactive,inactive,inactive,inactive,inactive,inactive,inactive,inactive,–
c1cc(OCC2CO2)ccc1Cc1ccc(OCC2CO2)cc1 (stereo not drawn),inactive,inactive,inactive,inactive,inactive,inactive,inactive,inactive,inactive,–
C1=Cc2cccc3cccc1c23,inactive,inactive,inactive,inactive,inactive,inactive,inactive,inactive,inactive,inactive
O=P(Oc1ccccc1)(Oc1ccccc1)Oc1ccccc1,inactive,inactive,inactive,inactive,inactive,inactive,inactive,inactive,inactive,inactive
O=c1oc2ccccc2c(O)c1C(CC(O)c1ccc(-c2ccc(Br)cc2)cc1)c1ccccc1 (stereo not drawn),inactive,inactive,inactive,inactive,inactive,inactive,inactive,inactive,–,–
CCCCCCCCC(=O)NCc1ccc(O)c(OC)c1,inactive,inactive,inactive,inactive,inactive,inactive,inactive,inactive,30.1 µM (active),–
COP(=S)(OC)Oc1ccc([N+](=O)[O-])cc1,inactive,inactive,inactive,inactive,inactive,inactive,inactive,–,–,–
CC(C)NC(C)C,inactive,inactive,inactive,inactive,inactive,inactive,inactive,inactive,inactive,inactive
C=CCc1ccc2c(c1)OCO2,inactive,inactive,inactive,inactive,inactive,inactive,inactive,–,–,–
Brc1ccc(Oc2cc(Br)c(Br)cc2Br)c(Br)c1,inactive,inactive,inactive,inactive,inactive,inactive,inactive,–,–,–
O=C(O)C(F)(F)C(F)(F)C(F)(F)C(F)(F)C(F)(F)C(F)(F)C(F)(F)F,inactive,inactive,inactive,inactive,inactive,inactive,inactive,–,–,–
O=Cc1ccco1,inactive,inactive,inactive,inactive,inactive,inactive,inactive,inactive,–,–
O=C(Nc1ccc(Br)cc1)c1cc(Br)cc(Br)c1O,inactive,inactive,inactive,inactive,inactive,inactive,inactive,inactive,inactive,–

Compound,outcome [1],outcome [2],outcome [3],outcome [4],outcome [5],outcome [6],outcome [7],outcome [8],Potency [9],Potency [10]
CCC(C)(C)c1ccc(O)cc1,inactive,inactive,inactive,inactive,inactive,inactive,inactive,inactive,inactive,inactive
CCC(C)(c1ccc(O)cc1)c1ccc(O)cc1,inactive,inactive,inactive,inactive,inactive,inactive,inactive,inactive,–,–
Nc1ccc(Cl)c(Cl)c1,inactive,inactive,inactive,inactive,inactive,inactive,inactive,–,–,–
C[C@]12CCC(=O)C[C@@H]1CC[C@@H]1[C@@H]2CC[C@]2(C)[C@@H](O)CC[C@@H]12,inactive,inactive,inactive,inactive,inactive,inactive,inactive,–,–,–
O=C(NC(=O)c1c(F)cccc1F)Nc1ccc(Cl)cc1,inactive,inactive,inactive,inactive,inactive,inactive,inactive,inactive,–,–
O=[N+]([O-])c1ccc(O)c([N+](=O)[O-])c1,inactive,inactive,inactive,inactive,inactive,inactive,inactive,inactive,–,–
CC(C)c1ccc(CO)cc1,inactive,inactive,inactive,inactive,inactive,inactive,inactive,inactive,–,–
O=P(O)(O)CCCl,inactive,inactive,inactive,inactive,inactive,inactive,inactive,inactive,–,–
Nc1c(Cl)cc([N+](=O)[O-])cc1Cl,inactive,inactive,inactive,inactive,inactive,inactive,inactive,inactive,inactive,inactive
S=C1NCCN1,inactive,inactive,inactive,inactive,inactive,inactive,inactive,inactive,–,–
CCCCCCOC(=O)c1ccccc1C(=O)OCCCCCC,inactive,inactive,inactive,inactive,inactive,inactive,inactive,inactive,inactive,inactive
CNC(=O)N(C)c1nnc(C(C)(C)C)s1,inactive,inactive,inactive,inactive,inactive,inactive,inactive,inactive,–,–
CCCCCCCCOC(=O)c1ccccc1C(=O)OCCCCCCCC,inactive,inactive,inactive,inactive,inactive,inactive,inactive,inactive,–,–
Cc1c(COC(=O)[C@@H]2[C@H](/C=C(\Cl)C(F)(F)F)C2(C)C)cccc1-c1ccccc1,inactive,inactive,inactive,inactive,inactive,inactive,inactive,inactive,–,–
O=C1C=CC(=O)C=C1,inactive,inactive,inactive,inactive,inactive,inactive,inactive,–,–,–
Cc1ccc2c(c1N)C(=O)c1ccccc1C2=O,inactive,inactive,inactive,inactive,inactive,inactive,inactive,inactive,inactive,–
Nc1cccnc1,inactive,inactive,inactive,inactive,inactive,inactive,inactive,–,–,–
CCN(CC)N=O,inactive,inactive,inactive,inactive,inactive,inactive,inactive,inactive,–,–
Nc1ccc(-c2ccc(N)c(N)c2)cc1N,inactive,inactive,inactive,inactive,inactive,inactive,inactive,inactive,–,–

Compound,outcome [1],outcome [2],outcome [3],outcome [4],outcome [5],outcome [6],outcome [7],outcome [8],Potency [9],Potency [10]
Nc1ccncc1,inactive,inactive,inactive,–,inactive,inactive,inactive,–,–,–
CCOCN(C(=O)CCl)c1c(C)cccc1CC,inactive,inactive,inactive,inactive,inactive,inactive,inactive,–,inactive,–
CCC(C)c1ccc(O)cc1 (stereo not drawn),inactive,inactive,inactive,inactive,inactive,inactive,inactive,inactive,inactive,inactive
CC(C)=CC1C(C(=O)OCc2coc(Cc3ccccc3)c2)C1(C)C (stereo not drawn),inactive,inactive,inactive,inactive,inactive,inactive,inactive,inactive,inactive,21.8 µM (active)
Cc1ccccc1[N+](=O)[O-],inactive,inactive,inactive,inactive,inactive,inactive,inactive,inactive,inactive,inactive
Oc1cc(Cl)ccc1Oc1ccc(Cl)cc1Cl,inactive,inactive,inactive,inactive,inactive,inactive,inactive,–,inactive,–
Nc1ccc(Cl)cc1N,inactive,inactive,inactive,inactive,inactive,inactive,inactive,–,inactive,inactive
CCC(=O)O[C@H]1CC[C@H]2[C@@H]3CCC4=CC(=O)CC[C@]4(C)[C@H]3CC[C@]12C,inactive,inactive,inactive,inactive,inactive,inactive,inactive,inactive,inactive,5.12 µM (active) and 4.9 µM (active)
C=CCN(CC=C)C(=O)C(Cl)Cl,inactive,inactive,inactive,inactive,inactive,inactive,inactive,inactive,inactive,inactive
CCC(C)c1cc([N+](=O)[O-])cc([N+](=O)[O-])c1O (stereo not drawn),inactive,inactive,inactive,inactive,inactive,inactive,inactive,–,inactive,inactive
O=S(=O)(Oc1ccc(Cl)cc1)c1ccc(Cl)cc1,inactive,inactive,inactive,inactive,inactive,inactive,inactive,–,inactive,–
c1ccc(P(c2ccccc2)c2ccccc2)cc1,inactive,inactive,inactive,inactive,inactive,inactive,inactive,–,inactive,inactive
NNC(=S)NN,inactive,inactive,inactive,–,inactive,inactive,inactive,–,–,–
c1ccc(N=Nc2ccccc2)cc1,inactive,inactive,inactive,inactive,inactive,inactive,inactive,inactive,inactive,inactive
CC(C)(C)c1ccccc1O,inactive,inactive,inactive,inactive,inactive,inactive,inactive,–,inactive,inactive
O=[N+]([O-])c1cccc2ccccc12,inactive,inactive,inactive,–,inactive,inactive,inactive,–,–,–
CCCCOCCOP(=O)(OCCOCCCC)OCCOCCCC,inactive,inactive,inactive,inactive,inactive,inactive,inactive,inactive,inactive,inactive
C#C[C@]1(O)CC[C@H]2[C@@H]3CCC4=CC(=O)CC[C@]4(C)[C@H]3CC[C@@]21C,inactive,inactive,inactive,inactive,inactive,inactive,inactive,inactive,inactive,1.69 µM (active)
NNC(N)=S,inactive,inactive,inactive,inactive,inactive,inactive,inactive,–,inactive,inactive
